Data from PubChem BioAssay AID748 (Sanford-Burnham Center for Chemical Genomics, 2007).
Out of some 96,000 compounds screened, about 100 (0.1%) were called active.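 Rule for the calls: active = displacement above 50% at 20 µM plus a fluorescence interference ratio under 1.5; inactive = the rest.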 For the sample, actives were picked, then their nearest neighbours and some compounds at random. Measured potencies and affinities stand elsewhere.

What follows are compounds tested against Bcl-2-like protein 10 (Homo sapiens) (UniProt Q9HD36) (assay: Bcl-B/TR3 peptide binding disruption – biochemical, fluorescence polarization, FITC-TR3 peptide, selectivity assay for Bfl-1 inhibitor project, primary screen (AID 748;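 note: plate controls were wells without compound for no effect and wells lacking Bcl-B protein for full effect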)). Conditions: FP displacement of FITC-TR3 peptide from Bcl-B; at 20 µM; stronger effect = higher value.

displacement, inactive:
O=C(NCCO)c1ccc2nc(-c3ccco3)c(-c3ccco3)nc2c1 26.6%
COc1ccc2c(c1)c(=O)oc1cc(OCC(=O)NC3CC3)ccc12 -27.3%
O=C(CCc1ccccc1)OCCN1CCOCC1 5.9%
COc1ccc(C2Nc3ccccc3C(=O)N2c2ccc(C)cc2)cc1Cn1nc(C)c([N+](=O)[O-])c1C (stereo not given) 8.3%
CC1(C)OC(=O)C(=CNc2ccccc2F)C(=O)O1 5.4%
Cc1cc(C(=O)NCCC2=CCCCC2)no1 -6.6%
Cc1cc(NC(=O)COC(=O)C2CCN(S(=O)(=O)c3ccc(Cl)cc3)CC2)no1 7.5%
CCS(=O)(=O)N1CCN(c2cccc(C)c2C)CC1 4.1%
CCOC(=O)C1=C(O)/C(=C/N(C)C)N=C1C -3.9%
Brc1ccc(-c2nn3c(-c4ccco4)nnc3s2)o1 30%
CC(=O)Nc1ccc(NC(=O)Cn2cc3c(n2)CCCC3)cc1 -10.4%
NC(=O)Cn1c(=O)n(CCCC(=O)NC2CCN(Cc3ccccc3)CC2)c(=O)c2ccccc21 4.2%
CN(C)c1ccc2c(O)cc(=O)n(C)c2c1 13%
O=C(CN1CCCCC1)Nc1cccc(-n2cnnn2)c1 5.6%
CC(NC(=O)CSc1nnc(CC(=O)Nc2ccc(Cl)c(Cl)c2)n1C)c1ccccc1 (stereo not given) -13.6%
Cc1cc(S(=O)(=O)Nc2ccccc2C(=O)O)ccc1Cl -4.3%
CCCCn1c(CCC(=O)O)ccc1-c1cccs1 4.3%
C/C(Cl)=C/Cn1c(=O)c2c(nc(Br)n2Cc2ccccc2)n(C)c1=O 4.3%
CC(=O)Nc1nnc(SCC(=O)NCCOc2ccccc2)s1 -9.4%
O=C(COC(=O)c1ccco1)NCc1ccco1 3.5%
Cc1ccccc1C(=O)c1cccn1CC(=O)NCc1ccc2c(c1)OCO2 -0.3%
O=C(OCC(=O)N1CCN(C(=O)c2ccco2)CC1)c1cc(-c2ccc(F)cc2)nc2ccccc12 8.8%
CCCOc1ccc(Cc2nn3c(=O)/c(=C/c4ccco4)sc3nc2=O)cc1 -5.7%
CC1=Nc2cccc3cccc(c23)N1 2.9%
O=C(Nc1ccc(N2CCOCC2)cc1)Nc1ccc(Cl)c(Cl)c1 -11.1%
CCOc1ccccc1N1CCN(C(=O)c2cc3c(s2)CCC3)CC1 0.5%
O=C1C(C=Nc2ccccc2O)=C(O)c2ccccc21 -6.7%
CCCC(=O)Nc1ccc2oc(-c3ccc(OC)c(Br)c3)nc2c1 -48.6%
Clc1ccc2nc(CN3CCCCC3)cn2c1 10.1%
CCOC(=O)C1CCN(Cc2nc3ccccc3c(=O)n2-c2ccc(F)cc2)CC1 -6.2%
O=C(O)c1cc(-c2ccco2)nc2ccccc12 18.6%
Cc1ccc2c(c1)c1c3n2CCN(C(=O)CN2CCN(C)CC2)C3CCC1 (stereo not given) 15.1%
O=C(O)Cc1coc(-c2ccc(F)cc2)n1 -15.2%
Cc1ccc(NC(=O)CSc2nnc(-c3ccc(S(=O)(=O)N4CCOCC4)cc3)n2C)cc1 0.6%
O=C(O)c1cc(-c2ccc(/C=N/Nc3ccc(Cl)cc3)o2)ccc1Cl -20.9%
CC(SCCc1ccccn1)C(=O)O (stereo not given) -2%
CCOc1cc(N2CCOCC2)c(OCC)cc1NC(=O)c1cc(-c2ccco2)nc2ccccc12 25.3%
C/C(N)=C(/C#N)C(=O)CSc1nnc(Nc2ccccc2C)s1 4.3%
COc1ccc(NC(=O)C2CCCN(c3c4c(nc5ncnn35)CCC4)C2)cc1 (stereo not given) -4.1%
Cc1ccc(S(=O)(=O)NC(=O)c2cc(C)n(CCCN3CCOCC3)c2C)cc1 8.5%
CN(C)S(=O)(=O)N(CC(=O)Nc1ccc(F)c(F)c1)c1ccccc1 18%
O=C(Nc1ccc(N2CCCCC2)cc1)c1ccccc1 -3.3%
O=CNCCCc1nc2ccccc2n1Cc1cccc2ccccc12 1.8%
Cc1ccc(NC(=O)CN2CC(C)SC2=NC2CCCCC2)cc1 (stereo not given) -0.9%
CCc1ccc(NC(=O)c2noc3c2CCCCC3)cc1 -3%
COc1ccc(C)cc1NS(=O)(=O)c1cn(C)c(=O)n(C)c1=O -4.4%
O=C1CN(C(=O)c2cnccn2)c2ccccc2N1 7%
Cc1ccc(S(=O)(=O)NNC(=O)C2Cc3c(ccc4ccccc34)O2)cc1 (stereo not given) -1.6%
Cc1ccc2c(c1C)NC(C)CC2C (stereo not given) -4.5%
CCOC(=O)c1cccc(NC(=O)CSc2nc(N)cc(N)n2)c1 -1.6%
CCOC(=O)C1CCN(C(C(=O)Nc2ccc3c(c2)OCCO3)c2ccccc2)CC1 (stereo not given) -3.4%
COC(=O)c1ccc(C2Nc3ccc(/C(C)=N/NC(=O)C(OC)c4ccccc4)cc3C3C=CCC32)cc1 (stereo not given) 5.4%
COc1ccc(C(=O)N2CCOCC2)cc1Br -9.8%
CCCn1c(CCC(=O)O)ccc1-c1cccs1 2.8%
COc1cccc(OCC(=O)NC2CCCCC2)c1 -1.4%
CCCOC(=O)Cc1n[nH]c(=O)[nH]c1=O -2.4%
O=C(Nc1nc(-c2ccccn2)cs1)C1CC1 -5.8%
O=C(CCN1CCc2ccccc2CC1)c1ccc2c(c1)OCCO2 19.8%
CCC1CCCCN1C(=O)COC(=O)c1n[nH]c2ccccc12 (stereo not given) -6%
CSc1ccc(S(=O)(=O)Nc2ccc3c4c(cccc24)CC3)cc1 0.8%
COc1ccc(OCCC(=O)OCC(=O)NCc2ccco2)cc1 16.1%
O=C(Cc1ccc(Cl)cc1)Nc1ccc(N2CCCC2)cc1 -84%
CC(C(=O)OCC(=O)Nc1ncc(Cl)cc1Cl)N1C(=O)c2ccccc2C1=O (stereo not given) 21.3%
CSc1nc(C)cc(NC(N)=O)n1 -7.4%
Cc1ccc(-n2c(SCC(=O)N3CCCC3)nc3c(c2=O)SCC3)cc1 1%
CC(=O)Nc1ccc(NC(=O)C(C)n2nc([N+](=O)[O-])c(Br)c2C)cc1 (stereo not given) -5.9%
Cn1c(=O)c2nnn(/N=C(\c3ccccc3)C3CC3)c2n(C)c1=O 0.7%
COc1ccc(-c2noc(CSc3nnc(Cc4ccccc4)n3-c3cccc(C)c3)n2)cc1OC -7.5%
O=C(NCc1ccncc1)C1CCCCC1 -9%
COc1ccc(NC(=O)C2CCN(C(=O)c3ccc(OC)cc3)CC2)cc1 3.5%
CC1(C)C(=O)Nc2ccccc2N1C(=O)COC(=O)C1CCCCC1 -3.4%
CN(C)c1ccc(C2N(c3ccc(F)cc3)C(=O)C3CCCN32)cc1 (stereo not given) -12.2%
CCc1nnc(SCC(=O)Nc2ccccc2)nc1CC -1.5%
O=C(Nc1ccc(-c2nnc(-c3ccco3)o2)cc1)C(c1ccccc1)c1ccccc1 3.9%
O=C(NCc1ccco1)c1cccs1 -12.3%
CCS(=O)(=O)C(=C1NCCO1)S(=O)(=O)CC 1.6%
CCOC(=O)C(C(=O)OCC)c1cc(Br)c2noc3c2c1C(=O)c1ccccc1-3 -31.4%
COCCNC(=O)CCCn1c(=O)c2ccccc2n(CC(=O)NCCC2=CCCCC2)c1=O -8.5%
Cc1c(NS(=O)(=O)c2cccc(C(=O)NCc3ccccc3)c2)c(=O)n(-c2ccccc2)n1C 0.4%
CC1(C)OC(=O)C2(Cc3ccccc3N3CCCCC32)C(=O)O1 (stereo not given) 3.5%
CC(=O)c1ccc2c(c1)C1C=CCC1C(c1ccncc1)N2 (stereo not given) -8.3%
CCC(=O)Nc1cccc(Br)c1 -1.7%
CCN(CCO)c1ccc(-n2c(N)c(C(=O)OC)c3nc4ccccc4nc32)cc1 12.6%
Cc1nc(=S)n(-c2ccccc2)[nH]1 -1.7%
COC(=O)[C@H](Cc1ccccc1)NC(=O)NCc1ccc(S(N)(=O)=O)cc1 3%
Nc1cc(C(=O)O)ccc1N1CCCCCC1 7%
CC1CCCN(C(=O)c2ccc3c(c2NCCO)C(=O)c2ccccc2C3=O)C1 (stereo not given) 37%
COC(=O)c1cccc(NC(=O)CSc2nnc(C)n2Cc2ccccc2)c1 -10.5%
CCSc1nc(N)c2c3c(sc2n1)CN(C)CC3 1.8%
Cc1cc2c(c(=O)n1CC1CCCO1)C(c1ccco1)C(C#N)=C(N)O2 (stereo not given) -1.3%
Cc1cc(-c2csc(N)n2)c(C)n1CCC(C)C 1.9%
Cc1cccc(N(C)S(=O)(=O)c2ccc3c(c2)CCC(=O)N3)c1 -24.5%
COC(=O)c1ccccc1NC(=O)c1noc2c1CC(C(C)(C)C)CC2 (stereo not given) -0.1%
Nc1csnc1C(=O)O 1.9%
CC1(C)Cc2c(sc3c2c(=N)n(Cc2ccco2)c(=O)n3CC(=O)Nc2cccc(Cl)c2)CO1 -38.7%
O=[N+]([O-])c1ccc(Cl)c(-c2ccc(/C=N/c3c(-c4ccco4)nc4ccccn34)o2)c1 31.7%
Cc1cc(C)c2c(=O)c3c(oc2c1)C(=O)N(CCO)C3c1cccc(O)c1 (stereo not given) 3.4%
Cc1nn(C)cc1CNC(=O)c1cccc(Cl)c1 3.4%
CCOC(=O)c1cc2c(=O)n3cccc(C)c3nc2n(Cc2ccccc2Cl)c1=N -0.7%
C=CCN1C(=O)CS/C1=N/c1nccs1 1.8%
